IL1B secr inh = inhibitors of inflammasome signaling (IL-1 beta secretion); 360,000 tested, 4.7% active; THP-1 LPS/ATP IL-1B secretion, AlphaLISA, 16 h; stronger effect = lower value; activity change, % at 57.5 µM; AID 743279; in the data active = activity change below about -50%; inconclusive = mostly about -30% to -49%
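THP-1 cells pretreated 1 hr with compounds (up to 57.5 uM final), then stimulated with LPS (250 ng/mL final) plus ATP (1.25 mM final); secreted IL-1B measured by AlphaLISA after 16 hr, decreased signal indicating inhibition.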
HT1080-NT tox = kills 2HG-producing HT-1080-NT fibrosarcoma cells; HT-1080-NT fibrosarcoma viability, CellTiter-Glo ATP luminescence, 48 h; Potency, µM (doses to about 46.1 µM), without a hit: at the top dose activity, negative = less viability, usual class: cytotoxic; 360,000 tested, 1.6% active; AID 686970;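 note: NT is the 2HG producing partner of a matched IDH1 knockdown line; potency is the fitted concentration of half-maximal effect; 0% = DMSO-treated cells and -100% = media-only wells without cells; nearly all actives have a fitted effect of over 55% in size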
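A 48-hour cytotoxicity screen used HT-1080-NT cells plated 2 hours before compound delivery. ATP-based CellTiter-Glo luminescence measured viability, normalized to DMSO and no-cell controls.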
HT1080 IDH1KD tx = HT-1080 IDH1 knockdown cell toxicity (counter line); 360,000 tested, 2% active; Potency, µM (highest dose often 46.1 µM), for inactives: at the top dose activity, negative = toxicity, usual class: cytotoxic; HT-1080 IDH1 knockdown viability, ATP luminescence, 48 h;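 note: potency is the fitted concentration of half-maximal effect; 0% = DMSO wells and -100% = cell-free medium wells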
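IDH1KD HT-1080 cells, 750/well, RPMI + 5% FBS; compound pinned after 2 h settling; 48 h, 37 °C; CellTiter-Glo luminescence; % activity normalised to DMSO and no-cell wells; curves fitted, classed by r2 and efficacy.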
KB-3-1 tox = kills parental KB-3-1 adenocarcinoma cells; KB-3-1 viability, CellTiter-Glo ATP luminescence, 72 h; AID 1347075; 400,000 tested, 1.4% active; Potency, µM (series often up to 46.1 µM), usual class: cytotoxic; note: potency is the fitted concentration of half-maximal effect; nearly all actives have a fitted effect of over 60% in size
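Screening of KB-3-1 cells (DMEM, 10% FBS, phenol-red free) ran from lowest to highest compound concentration; after 72 h at 37 °C viability was read luminescently and curves fitted.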
KB-V1 cytotox = kills drug-selected multidrug resistant KB-V1 cells; KB-V1 MDR cells viability, CellTiter-Glo, 72 h; Potency, µM (highest dose often 46.1 µM), usual class: cytotoxic; 400,000 tested, 3.4% active; note: potency is the fitted concentration of half-maximal effect; nearly all actives have a fitted effect of over 60% in size
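Compound-treated KB-V1 multidrug-resistant cells, 72 h, 37 degrees C; viability by CellTiter-Glo. Fitted qHTS curves give the values.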
Numbers without * were called inactive; [ ] = remark or other dose. An excerpt weighted towards active compounds, which were near 8.8% of everything screened. Unless noted, calls come from the whole dose curve; as a rule, active = well fitted curve in the direction sought with a large enough effect; inconclusive = small, poorly fitted or top-dose-only effect, or another doubt; inactive = no such curve, though single readings can be large; an effect the other way counts as inactive or inconclusive. Unless noted, % is set by controls: 0 for no effect and ±100 for the full control effect.

For COc1cccc(-c2ccc(NC(=O)C3CCCN(Cc4cnn(C)c4C)C3)cc2)c1 (stereo not drawn) the results were IL1B secr inh -14.9, HT1080-NT tox inconclusive, HT1080 IDH1KD tx inconclusive, KB-3-1 tox inactive and KB-V1 cytotox inactive.
Screening CCC(C)Sc1nc2c(c(=O)[nH]c(=O)n2C)n1CCc1ccccc1 (stereo not drawn) returned IL1B secr inh -6.9, HT1080-NT tox 3.3%, HT1080 IDH1KD tx -0.1%, KB-3-1 tox inactive and KB-V1 cytotox inconclusive.
For CC(NC(=S)Nc1cccc(C(F)(F)F)c1)C(C)(C)C (stereo not drawn) the results were IL1B secr inh -80.9*, HT1080-NT tox inconclusive, HT1080 IDH1KD tx inconclusive, KB-3-1 tox inactive and KB-V1 cytotox inactive.
`CCCCn1c(N)c(N(CC(C)C)C(=O)c2cc(-c3ccc(F)cc3)nc3ccccc23)c(=O)[nH]c1=O` gave IL1B secr inh 35.5, HT1080-NT tox -13.5%, HT1080 IDH1KD tx -10.3%, KB-3-1 tox inconclusive and KB-V1 cytotox inactive.
Screening Cn1cnnc1SCC(=O)Nc1ccc(OC(F)F)cc1 returned IL1B secr inh 0.6, HT1080-NT tox 12.3%, HT1080 IDH1KD tx 19.9%, KB-3-1 tox inactive and KB-V1 cytotox inconclusive.
`FC(F)(F)c1nc2ccccc2n2c(-c3ccc(Cl)cc3)nnc12` gave IL1B secr inh inconclusive, HT1080-NT tox 5.8µM*, HT1080 IDH1KD tx 4.61µM*, KB-3-1 tox 4.61µM* and KB-V1 cytotox 5.8µM*.
Cc1cccnc1NC(=S)NC(=O)c1cccs1 was read as IL1B secr inh 31.2, HT1080-NT tox 6.31µM*, HT1080 IDH1KD tx 7.08µM*, KB-3-1 tox inactive and KB-V1 cytotox inactive.
For Cc1cccc(C(=O)/C=C2/c3ccccc3CC(C)(C)N2C)c1 the results were IL1B secr inh -5.6, HT1080-NT tox -5.3%, HT1080 IDH1KD tx 11.2µM*, KB-3-1 tox inactive and KB-V1 cytotox 18.4µM*.
COc1ccc(-n2c(C)cc(C(=O)COC(=O)c3ccc(O)cc3O)c2C)cc1 was read as IL1B secr inh -9.6, HT1080-NT tox inconclusive, HT1080 IDH1KD tx inconclusive, KB-3-1 tox inconclusive and KB-V1 cytotox inconclusive.
Screening O=C(O)c1cccc(CN2C(=O)S/C(=C/c3ccccc3[N+](=O)[O-])C2=O)c1 returned IL1B secr inh -82.0*, HT1080-NT tox -28.2%, HT1080 IDH1KD tx inconclusive, KB-3-1 tox inactive and KB-V1 cytotox inactive.
`O=C(c1cc(COc2ccc(F)c(F)c2)on1)N1CCN(C/C=C/c2ccccc2)CC1` gave IL1B secr inh -26.3, HT1080-NT tox inconclusive, HT1080 IDH1KD tx inconclusive, KB-3-1 tox inactive and KB-V1 cytotox inactive.
For Cc1ccc(NC(=O)CN(C)S(=O)(=O)c2cccs2)cc1C the results were IL1B secr inh 0.9, HT1080-NT tox -20.8%, HT1080 IDH1KD tx 4.1%, KB-3-1 tox inconclusive and KB-V1 cytotox inconclusive.
For c1ccc(N=c2nc(-c3ccccc3)n(-c3ccccc3)s2)cc1 the results were KB-3-1 tox inconclusive and KB-V1 cytotox 16.4µM*.
For O=C(CN1C(=O)NC2(CCc3ccccc32)C1=O)NCC(=O)Nc1ccc(F)cc1 (stereo not drawn) the results were IL1B secr inh 10.1, HT1080-NT tox 11.4%[9.24 µM], HT1080 IDH1KD tx 9.7%, KB-3-1 tox inactive and KB-V1 cytotox inactive.
`C/C(=N\N=C(/N)c1nonc1N)c1ccc2c(c1)OCO2` gave IL1B secr inh -18.7, HT1080-NT tox -4.0%, HT1080 IDH1KD tx -0.9%, KB-3-1 tox 6.51µM* and KB-V1 cytotox 1.46µM*.
Screening COc1cccc(CN2CCCC(C(=O)Nc3ccc(-c4cscn4)cc3)C2)c1 (stereo not drawn) returned IL1B secr inh 0.0, HT1080-NT tox -15.8%, HT1080 IDH1KD tx -10.7%, KB-3-1 tox inconclusive and KB-V1 cytotox 20.6µM*.
For CC(C)(C)OC(=O)[C@H](Cc1ccccc1)NC(=O)c1[nH]cnc1C(=O)Nc1cccc(Cl)c1 the results were IL1B secr inh -51.4*, HT1080-NT tox inconclusive, HT1080 IDH1KD tx inconclusive, KB-3-1 tox inconclusive and KB-V1 cytotox inconclusive.
Screening O=C(NCc1cccnc1)c1ccc(COc2ccc(Cl)cc2Cl)o1 returned IL1B secr inh 43.9, HT1080-NT tox -4.1%, HT1080 IDH1KD tx -14.2%, KB-3-1 tox inactive and KB-V1 cytotox inactive.
`COc1ccccc1Cn1c(=S)[nH]c2cc(C(=O)N3CCC(C(N)=O)CC3)ccc2c1=O` gave IL1B secr inh 30.3, HT1080-NT tox 11.9%, HT1080 IDH1KD tx 8.4%, KB-3-1 tox inactive and KB-V1 cytotox inactive.
Screening Oc1ccc(NCc2ccccc2OCc2ccccc2)cc1 returned IL1B secr inh -73.6*, HT1080-NT tox -21.4%, HT1080 IDH1KD tx inconclusive, KB-3-1 tox inactive and KB-V1 cytotox inactive.
For O=C(CSc1nc2ccccc2s1)CSc1nc2ccccc2s1 the results were IL1B secr inh 30.0, HT1080-NT tox inconclusive, HT1080 IDH1KD tx 5.2%[9.24 µM], KB-3-1 tox inactive and KB-V1 cytotox inactive.
For CCOc1ccc(N=c2scc(-c3ccc(OC)cc3)n2CCO)cc1 the results were IL1B secr inh inconclusive, HT1080-NT tox -23.4%, HT1080 IDH1KD tx -16.5%, KB-3-1 tox inconclusive and KB-V1 cytotox inactive.
COc1ccc(-n2nc3c(N4CCC(C(=O)NCC(C)c5ccccc5)CC4)nnc(C)c3c2C)cc1 (stereo not drawn) was read as IL1B secr inh -95.5*, HT1080-NT tox inconclusive, HT1080 IDH1KD tx inconclusive, KB-3-1 tox inactive and KB-V1 cytotox inactive.
For COc1cc2[nH]c(C(=O)Nc3ccc4c(c3)OCCO4)cc2c(OC)c1OC the results were IL1B secr inh -91.0*, HT1080-NT tox -29.5%, HT1080 IDH1KD tx -26.1%, KB-3-1 tox inactive and KB-V1 cytotox inconclusive.
Screening CC(NCCC(Cc1ccccc1)c1ccco1)c1ccccc1 (stereo not drawn) returned IL1B secr inh -59.2*, HT1080-NT tox -14.0%, HT1080 IDH1KD tx -23.8%, KB-3-1 tox inactive and KB-V1 cytotox inactive.
Screening Nn1c(-c2cccs2)nc2sc3c(c2c1=O)CCCC3 returned IL1B secr inh 1.5, HT1080-NT tox inconclusive, HT1080 IDH1KD tx inconclusive, KB-3-1 tox inactive and KB-V1 cytotox inconclusive.
`CC(C)(C)c1ccc(OCCC(=O)Nc2cccc(S(=O)(=O)N3CCCCC3)c2)cc1` gave IL1B secr inh inconclusive, HT1080-NT tox -29.4%, HT1080 IDH1KD tx inconclusive, KB-3-1 tox inconclusive and KB-V1 cytotox 20.6µM*.
`Oc1ccc(COCc2ccccc2)c2cccnc12` gave IL1B secr inh 107.6, HT1080-NT tox inconclusive, HT1080 IDH1KD tx inconclusive, KB-3-1 tox inconclusive and KB-V1 cytotox inconclusive.

Screening data from PubChem BioAssay.
